The test system of this experiment is A549. Put plainly: relative viability (normalised to negative control = 1, bortezomib = 0) (fraction); higher = less cytotoxic. To be noted: inflammatory serum-free RHB-A with cytokines + LPS, 5 d + 24 h CellTiter-Blue. In general terms: The colour change of resazurin is a common sign of viable cells or microbes.
[1] abbreviates: compound 30 nM, GSK126 pretreatment: 5 uM GSK126.
The mark [2] stands for this setting: compound 30 nM, GSK126 pretreatment: none (vehicle).
The mark [3] stands for this setting: compound 300 nM, GSK126 pretreatment: 5 uM GSK126.
Setting [4] is: compound 300 nM, GSK126 pretreatment: none (vehicle).

Where a name gives a salt, the structure may show the parent alone. ± gives the standard deviation of the averaged measurements.

On to `CO[C@@H](C(=O)N1Cc2[nH]nc(NC(=O)c3ccc(N4CCN(C)CC4)cc3)c2C1)c1ccccc1`, for which the relative viability came out at 0.626 ± 0.07 under setting [1], 0.622 ± 0.05 under setting [2], 0.488 ± 0.032 under setting [3] and 0.504 ± 0.058 under setting [4].
On the same counts, the results for `CNC(=O)c1cc(Oc2ccc(NC(=O)Nc3cc(C(C)(C)C)nn3-c3ccc4ncccc4c3)c(F)c2)ccn1` [DCC-2036 (Rebastinib)] are 1.37 ± 0.1, 1.35 ± 0.12, 1.48 ± 0.067 and 1.57 ± 0.06.
On the same counts, the results for `Nc1ncn([C@H]2C[C@H](O)[C@@H](CO)O2)c(=O)n1` [5-Aza-2'-deoxycytidine; Decitabine] are 0.841 ± 0.15, 0.715 ± 0.17, 0.86 ± 0.18 and 0.836 ± 0.13.
As for `Cc1ccc(-c2cc(C(F)(F)F)nn2-c2ccc(S(N)(=O)=O)cc2)cc1` [Celecoxib], the relative viability runs as follows: under setting [1], 0.842 ± 0.065; under setting [2], 0.787 ± 0.09; under setting [3], 0.783 ± 0.13; under setting [4], 0.908 ± 0.14.
For `CCS(=O)(=O)Nc1ccc2[nH]c(O)c(C(=Nc3ccc(CN4CCCCC4)cc3)c3ccccc3)c2c1` [Hesperadin], the relative viability was 0.652 ± 0.13 under setting [1], 0.598 ± 0.063 under setting [2], 0.336 ± 0.019 under setting [3] and 0.331 ± 0.022 under setting [4].
Turning to `CC(=O)c1c(C)c2cnc(Nc3ccc(N4CCNCC4)cn3)nc2n(C2CCCC2)c1=O`, the relative viability under setting [1] stood at 0.89 ± 0.074, the relative viability under setting [2] came to 0.913 ± 0.063, the relative viability under setting [3] worked out at 0.903 ± 0.087 and the relative viability under setting [4] stood at 0.931 ± 0.064.
On the same counts, the results for `O=c1cc(-c2cccc3c2Sc2ccccc2S3)oc(N2CCOCC2)c1` are 0.781 ± 0.04, 0.845 ± 0.035, 0.833 ± 0.044 and 0.875 ± 0.069.
Taken in the same sequence, the figures for `FC(F)(F)c1ccc(/C=C/c2nc(COc3ccc(CCCCn4ccnn4)cc3)co2)cc1` [Mubritinib (TAK 165)] were 0.798 ± 0.028, 0.837 ± 0.061, 0.561 ± 0.081 and 0.94 ± 0.011.
Taken in the same sequence, the figures for `COc1cc(Nc2ncc3c(n2)-c2ccc(Cl)cc2C(c2c(F)cccc2OC)=NC3)ccc1C(=O)O` were 0.804 ± 0.087, 0.821 ± 0.044, 0.523 ± 0.11 and 0.381 ± 0.048.
`COc1cc(Nc2ncc(F)c(Nc3ccc4c(n3)N(COP(=O)(O)O)C(=O)C(C)(C)O4)n2)cc(OC)c1OC`: the relative viability under setting [1] came out at 0.929 ± 0.03, the relative viability under setting [2] stood at 0.888 ± 0.056, the relative viability under setting [3] was 0.952 ± 0.013 and the relative viability under setting [4] was determined as 0.983 ± 0.067.
On the same counts, the results for `Cc1cc(C(=O)NOCCO)c(Nc2ccc(I)cc2F)n(C)c1=O` are 0.137 ± 0.0076, 0.158 ± 0.004, 0.0557 ± 0.021 and 0.0366 ± 0.01.
On the same counts, the results for `CNC(=O)c1cc(Oc2ccc(NC(=O)Nc3ccc(Cl)c(C(F)(F)F)c3)cc2)ccn1` [Sorafenib tosylate; Sorafenib; Sorafenib Tosylate] are 1.12 ± 0.089, 1.04 ± 0.039, 1.12 ± 0.18 and 1.1 ± 0.1.
With `O=C(CCCCCCC(=O)Nc1ccccc1)NO` [Vorinostat; SAHA], the relative viability is 0.83 ± 0.15 under setting [1], 0.868 ± 0.073 under setting [2], 0.891 ± 0.17 under setting [3] and 1 ± 0.19 under setting [4].
Taken in the same sequence, the figures for `CO[C@H](C(=O)[C@@H](O)[C@@H](C)O)[C@@H]1Cc2cc3cc(O[C@H]4C[C@@H](O[C@H]5C[C@@H](O)[C@H](O)[C@@H](C)O5)[C@H](O)[C@@H](C)O4)c(C)c(O)c3c(O)c2C(=O)[C@H]1O[C@H]1C[C@@H](O[C@H]2C[C@@H](O[C@H]3C[C@](C)(O)[C@H](O)[C@@H](C)O3)[C@@H](O)[C@@H](C)O2)[C@H](O)[C@@H](C)O1` [Plicamycin] were 0.1 ± 0.012, 0.183 ± 0.058, 0.00825 ± 0.00088 and 0.0263 ± 0.0054.
On the same counts, the results for `Cc1cnc(-c2cnc(NCCNc3ccc(C#N)cn3)nc2-c2ccc(Cl)cc2Cl)[nH]1` are 0.847 ± 0.064, 0.834 ± 0.016, 0.788 ± 0.059 and 0.732 ± 0.097.
Taken in the same sequence, the figures for `Clc1ccc(C(c2ccccc2Cl)C(Cl)Cl)cc1` (stereo not given) were 0.827 ± 0.1, 0.804 ± 0.093, 0.832 ± 0.16 and 0.983 ± 0.12.
`C#CCC(Cc1cnc2nc(N)nc(N)c2n1)c1ccc(C(=O)N[C@@H](CCC(=O)O)C(=O)O)cc1` (stereo not given in full) [pralatrexate]: the relative viability came out at 0.878 ± 0.027 under setting [1], 0.859 ± 0.075 under setting [2], 0.765 ± 0.068 under setting [3] and 0.896 ± 0.06 under setting [4].
On the same counts, the results for `O=c1ncn2nc(Sc3ccc(F)cc3F)ccc2c1-c1c(Cl)cccc1Cl` are 0.831 ± 0.12, 0.867 ± 0.11, 1.12 ± 0.12 and 1.03 ± 0.16.
Taken in the same sequence, the figures for `C[C@@H]1CCN(C(=O)CC#N)C[C@@H]1N(C)c1ncnc2[nH]ccc12` were 1.05 ± 0.18, 0.99 ± 0.17, 1.31 ± 0.067 and 1.28 ± 0.1.
Taken in the same sequence, the figures for `O=C1NC(=O)/C(=C\c2ccc3nccnc3c2)S1` were 0.877 ± 0.1, 0.854 ± 0.032, 0.915 ± 0.14 and 0.946 ± 0.17.
On to `Cn1nnc2c(C(N)=O)ncn2c1=O` [Temozolomide], for which the relative viability under setting [1] stood at 0.831 ± 0.044, the relative viability under setting [2] was 0.837 ± 0.029, the relative viability under setting [3] was found to be 0.828 ± 0.067 and the relative viability under setting [4] was 0.943 ± 0.061.
With `CCCS(=O)(=O)Nc1ccc(F)c(C(=O)c2c[nH]c3ncc(-c4ccc(Cl)cc4)cc23)c1F` [vemurafenib], the relative viability under setting [1] amounted to 0.86 ± 0.082, the relative viability under setting [2] amounted to 0.848 ± 0.071, the relative viability under setting [3] worked out at 1 ± 0.051 and the relative viability under setting [4] came out at 1.02 ± 0.061.
Taken in the same sequence, the figures for `Cn1cc(-c2ccc3nnc(Sc4ccc5ncccc5c4)n3n2)cn1` were 0.807 ± 0.056, 0.846 ± 0.079, 0.859 ± 0.033 and 0.903 ± 0.02.
Taken in the same sequence, the figures for `CCOc1cc2ncc(C#N)c(Nc3ccc(F)c(Cl)c3)c2cc1NC(=O)/C=C/CN(C)C` [Pelitinib] were 0.562 ± 0.038, 0.504 ± 0.012, 0.0719 ± 0.015 and 0.0851 ± 0.02.
On the same counts, the results for `C#Cc1cccc(Nc2ncnc3cc(OCCOC)c(OCCO)cc23)c1` [OSI-420 (Desmethyl Erlotinib)] are 0.944 ± 0.086, 0.91 ± 0.05, 0.477 ± 0.047 and 0.505 ± 0.019.

The record behind these values is the supplement of paper PMC6279402.
